# Data: the supplement of paper PMC10338343
# ± gives the standard deviation.
# Test system: MILI (PIWIL2) piRISC loaded with L1MC piRNA (26 nt)
# Test: pre-steady-state target cleavage rate (min^-1); guide: L1MC piRNA 5'p-UAACUAAAUACUAUGCAAGCUGUAGG; MIWI and MILI are mouse PIWI proteins and EfPiwi is from a freshwater sponge; tags in brackets are library labels; higher = faster piRNA-guided slicing of the target
# Conditions: auxiliary factor: 500 nM mouse GTSF1
# Protocol: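 Cleave-'n-Seq: a library of target RNAs (target site embedded in constant flanks, ACAGCATTCCGCGTTAGTGATATCCG... 5' flank; DNA-blocked outside the site) at 0.1 nM was incubated with 1 nM active mouse MILI or MIWI piRISC (synthetic 5'-monophosphorylated piRNA guide) with or without 500 nM mouse GTSF1 at 33 °C for 1 min to 16 h. Uncleaved targets were sequenced and normalised to non-target controls, and the pooled three trials were fitted to a burst-and-steady-state model to give the pre-steady-state cleavage rate (min^-1; k3 is constrained to at most 1e-4). Sequence is the target site only; target names encode pairing extent (gX:gY) and contiguous / 1-mismatch / 2-mismatch / bulge geometry. Fits with R² ≤ 0 are excluded.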
row,Sequence,pre-steady-state target cleavage rate
1,UCCUGGUACAGCCUGCAUAGUAUUUAGUUA,0.186 ± 0.024
2,UCCUGGAUGUGCUUGCAUAGUAUAAAGUAA,0.0114 ± 0.0059
3,UCCUGGAUGUCGAAGCAUGGUAUUUAGUUA,0.0111 ± 0.0048
4,UCCUGGAACAGCAUGCAUACUAUUUAGUUA,0.0727 ± 0.0093
5,UCCUGGAUGUGCUUGCAUAGUAUCUAGUUA,0.135 ± 0.031
6,UCCUGGAACCGCUUGCAUAGUAUUUAGUUA,0.265 ± 0.015
7,UCCUGCUACAGCUUGCAUUGUAAUUAGUUA,0.201 ± 0.024
8,UCCUGGAUCACCUUGCAUAGUAUUUUGUUA,0.11 ± 0.027
9,UCCUGGAUCAGCUUGCUUAGUAUUUAGUAA,0.218 ± 0.012
10,UCCUCCUACAGCUUGCAUAGUAUAUAGAAA,0.105 ± 0.028
11,UCCUGGAUGUCGUUGCAUAGUAUUUAGUUU [g2:g18:cont:t1U],0.128 ± 0.016
12,UCCUGCUACUGCUUGCAUAGUAUUUUGUUA,0.138 ± 0.024
13,UCCUCGUACAGCUUGCAUAGUAUAUAGUUA,0.251 ± 0.02
14,UCCUCCUACAGCUUGCCUAGUAUUUAGUUA,0.253 ± 0.022
15,UCCUCCUUGAGCUUGCAUAGUAUUUACAAA,0.0856 ± 0.023
16,UCCUGGAACAGCUUGCAUAGUAUUUAGUCA,0.224 ± 0.024
17,UCCUGGAUGAGCUUGCUUAGUAUAUAGUUA,0.103 ± 0.02
18,UCCUGGAUGUCGUUGCAUAGUAGUUAGUUA,0.013 ± 0.0052
19,UCCUGGAUGUCCUUGGAUAGUAAUUAGUUA,0.411 ± 0.1
20,UCCUGGUACAGGUAGCAUAGUAUUUAGUUA,0.21 ± 0.021
21,UCCUCCUUCACCUUGCAUAGUAUUUAGUUA,0.212 ± 0.028
22,UCCUCCUACUGCAUGCAUAGUAUUUAGUUA,0.252 ± 0.013

# Same assay, conditions: auxiliary factor: none (no GTSF1)
row,Sequence,pre-steady-state target cleavage rate
1,UCCUGGUACAGCCUGCAUAGUAUUUAGUUA,0.0143 ± 0.004
2,UCCUGGAUGUCGAAGCAUGGUAUUUAGUUA,0.00436 ± 0.0021
3,UCCUGGAACAGCAUGCAUACUAUUUAGUUA,0.00273 ± 0.0026
4,UCCUGGAUGUGCUUGCAUAGUAUCUAGUUA,0.00366 ± 0.0031
5,UCCUGGAACCGCUUGCAUAGUAUUUAGUUA,0.0108 ± 0.002
6,UCCUGCUACAGCUUGCAUUGUAAUUAGUUA,0.00494 ± 0.0018
7,UCCUGGAUCAGCUUGCUUAGUAUUUAGUAA,0.00347 ± 0.0021
8,UCCUGGAUGUCGUUGCAUAGUAUUUAGUUU [g2:g18:cont:t1U],0.0134 ± 0.0037
9,UCCUGCUACUGCUUGCAUAGUAUUUUGUUA,0.00318 ± 0.0029
10,UCCUCGUACAGCUUGCAUAGUAUAUAGUUA,0.00528 ± 0.0018
11,UCCUCCUACAGCUUGCCUAGUAUUUAGUUA,0.00736 ± 0.002
12,UCCUGGAACAGCUUGCAUAGUAUUUAGUCA,0.00732 ± 0.0022
13,UCCUGGAUGAGCUUGCUUAGUAUAUAGUUA,0.00937 ± 0.0029
14,UCCUGGAUGUCGUUGCAUAGUAGUUAGUUA,0.00511 ± 0.0031
15,UCCUGGAUGUCCUUGGAUAGUAAUUAGUUA,0.00325 ± 0.0027
16,UCCUGGUACAGGUAGCAUAGUAUUUAGUUA,0.00976 ± 0.0036
17,UCCUCCUUCACCUUGCAUAGUAUUUAGUUA,0.00635 ± 0.0025
18,UCCUGGAUGUCGAUCCAUUGUAUUUAGUUA,< 0.0001
19,UCCUCCUACUGCAUGCAUAGUAUUUAGUUA,0.011 ± 0.0022
